Over roughly 35,000 sequences, “fluorescence intensity (a.u.)” has its median near 10,000; the highest 2% begin near 52,000. This excerpt belongs to a sample that is enriched for the highest values.

This experiment addresses T1, OsWOX13 (Oryza sativa, UniProt Q5QMM3 1-267).
T1 sequence: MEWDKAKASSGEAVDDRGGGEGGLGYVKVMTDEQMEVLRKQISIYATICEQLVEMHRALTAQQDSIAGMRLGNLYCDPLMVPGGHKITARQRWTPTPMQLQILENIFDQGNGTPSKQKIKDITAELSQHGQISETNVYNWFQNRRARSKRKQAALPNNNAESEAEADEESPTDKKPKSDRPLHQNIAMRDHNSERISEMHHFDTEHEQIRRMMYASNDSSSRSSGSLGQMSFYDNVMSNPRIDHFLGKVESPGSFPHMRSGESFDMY
Briefly: protein-binding microarray (RPBM); PBS, 2% BSA, 51.3 ng/ul salmon testes DNA, 50 uM zinc acetate, 200 nM TF, 25 C, 1 h; high values mean tight binding. The following applies: protein: recombinant; tags: N-terminal polyhistidine and DsRed monomer fusion (pET32a); label: CyDye5-dUTP incorporated in the synthesized complementary strand; 3' TTTTT single-stranded linker to array surface; dsDNA, one strand shown. In short, it runs like this:
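An Axon 4000B scanner gave the binding signal as per-feature fluorescence intensity in arbitrary units. This followed washing of a custom Agilent array that had been incubated for 1 h at 25 °C with 200 nM protein in PBS, 2% BSA, salmon testes DNA and 50 µM zinc acetate. The proteins were transcription factors fused at the N-terminus to polyhistidine and DsRed, expressed in E. coli BL21-CodonPlus and purified on Ni–NTA.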
In the case of “TCTCATCAATTGAATGGATATTATATTTTAATGTGTTCAGCGGAGTCACCTAGTGCAG”, the binding signal was 8660 fluorescence intensity (a.u.).

Regarding “GCTATGATTGTCTTTAGGGTATCTAATAATTGTGGTTTGACGGAGTCACCTAGTGCAG”, the binding signal was 21700 fluorescence intensity (a.u.). Consider “ACCAAACGCCTTGATTGAAACCATCGATATACATATGTAACGGAGTCACCTAGTGCAG”, for which the binding signal was 34900 fluorescence intensity (a.u.). “GAAAATGTTCCATCTGATTATAAATTATTATATTTTGGGACGGAGTCACCTAGTGCAG”: the binding signal is 4000 fluorescence intensity (a.u.).

Consider “TGAAAGTAATTTGATGCTATAAGTCAAAGTTAAAGAGATGCGGAGTCACCTAGTGCAG”, for which the binding signal is 3500 fluorescence intensity (a.u.).

For “GTTGCAGATTGAGAGCCAAAGACATTATCTTGATTCTATCCGGAGTCACCTAGTGCAG”, the binding signal was 13100 fluorescence intensity (a.u.).

“GATGAAGATTGATATTACCTGCGGCCGCCGGCGCCGCTGTCGGAGTCACCTAGTGCAG”: the binding signal is 7110 fluorescence intensity (a.u.). With “TTTTGTAACTGATCGTTATTAGATCGGATTTGTTCATTGTCGGAGTCACCTAGTGCAG”, the binding signal was 3360 fluorescence intensity (a.u.). Consider “ATATAAATCAAATTTACAACTTTGCTGTAGCTATAATTTGCGGAGTCACCTAGTGCAG”, for which the binding signal is 7160 fluorescence intensity (a.u.). With “CACATAATTGAACTGCTAATTTTATTCTAGTCGGAAGCACCGGAGTCACCTAGTGCAG”, the binding signal is 54600 fluorescence intensity (a.u.). With “TTTTATTAACTGTAAACGTCACATGTTCTGTCATACGCGTCGGAGTCACCTAGTGCAG”, the binding signal is 5270 fluorescence intensity (a.u.). Turning to “TCACCTTGATTTCAATCATTGGACAAGTGTCCTAGAAAGTCGGAGTCACCTAGTGCAG”, the binding signal was 55300 fluorescence intensity (a.u.).

Take “ATGTAATTTCACCATAACTATATATTATAATAAGATAAGTCGGAGTCACCTAGTGCAG”: the binding signal was 8720 fluorescence intensity (a.u.).

Take “TTTTGATGAAATAAACTATGAAAATCCTGTGAAATTCATGCGGAGTCACCTAGTGCAG”: the binding signal is 7340 fluorescence intensity (a.u.). As for “GCTGACTGGATAAAATCTGATAAGCGTGAAGATGACCTTTCGGAGTCACCTAGTGCAG”, the figure is 21400 fluorescence intensity (a.u.); as for “GTGACTGACTGATGATAAATTTGATAATACGCGTCGTTAGCGGAGTCACCTAGTGCAG”, 63100 fluorescence intensity (a.u.). Take “CACATTGACCAAAATTTAATGTTTGTTTCCTACTAGTGTGCGGAGTCACCTAGTGCAG”: the binding signal is 4440 fluorescence intensity (a.u.). With “TGTATTGCCTAATTAATTTTATGCGCCTTTAATTTACTGCCGGAGTCACCTAGTGCAG”, the binding signal was 16800 fluorescence intensity (a.u.). Consider “TTTGCTAGATTGGAGCAAATCGCATATTCTTAACCCCACCCGGAGTCACCTAGTGCAG”, for which the binding signal was 21600 fluorescence intensity (a.u.). “CAAAATTGAAAACTTCTTATTTGAAATTCAAAACTTTCAACGGAGTCACCTAGTGCAG”: the binding signal is 10200 fluorescence intensity (a.u.). With “GATTAAGATTTTATCCGATTGATGATGCGCCGTAGCAGTGCGGAGTCACCTAGTGCAG”, the binding signal was 8650 fluorescence intensity (a.u.).

Consider “AGTGATTAATTCATTCCAAAAGACAGTAGCGACATCTATTCGGAGTCACCTAGTGCAG”, for which the binding signal is 20300 fluorescence intensity (a.u.). For “AAACTGATTCTTTGATTATTGACGTCTCATAGACCTACGTCGGAGTCACCTAGTGCAG”, the binding signal is 31600 fluorescence intensity (a.u.). Turning to “CTCAATAATTAAGTTCTTGATTAACATTGATATTACTTTCCGGAGTCACCTAGTGCAG”, the binding signal was 24600 fluorescence intensity (a.u.).

Take “CTAGATTGATCGAAATCCGTCAAGTTCATGAACCGTTAAGCGGAGTCACCTAGTGCAG”: the binding signal was 54400 fluorescence intensity (a.u.). For the sequence “TTTGTTGCTTTACTTGGGAGATTGATCGCTAAACGAGTCACGGAGTCACCTAGTGCAG”, the binding signal was 3150 fluorescence intensity (a.u.). As for “TCGCTTTGATTGACACTAAGAACCTCGCTGCGCATCTCGTCGGAGTCACCTAGTGCAG”, the binding signal is 58600 fluorescence intensity (a.u.). With “ATTTTAATTTTAATTATTAATACTCCATTAGCATTTAGTTCGGAGTCACCTAGTGCAG”, the binding signal is 18200 fluorescence intensity (a.u.).

With “TGGCACACTAATTAGGGAGAAAATCTCTATCTTGTGTTGTCGGAGTCACCTAGTGCAG”, the binding signal was 9710 fluorescence intensity (a.u.). Turning to “TACGCCTGATTGGATCCCCACCCCTATCTCCACTGACTGTCGGAGTCACCTAGTGCAG”, the binding signal was 34100 fluorescence intensity (a.u.). As to “ATAAAATTTTAAAATTTAAATTGTAGCCACAACTGATAAGCGGAGTCACCTAGTGCAG”, the binding signal was 15500 fluorescence intensity (a.u.).

“GTGATTGGGCTATTTGTAATGTTCAGATGGTGAACTGTGCCGGAGTCACCTAGTGCAG”: the binding signal is 27600 fluorescence intensity (a.u.). Turning to “TGTTAATCTTGCTGATTTTGTTATTGATTTTAATGCTATGCGGAGTCACCTAGTGCAG”, the binding signal is 17300 fluorescence intensity (a.u.). With “TTGATTGATGTCATTTAAATTATCATTGGTCTTGGTGTATCGGAGTCACCTAGTGCAG”, the binding signal was 41100 fluorescence intensity (a.u.). Regarding “TACTATCAACTCTGTTAAAATTGAAGAATTTTGACTAAAACGGAGTCACCTAGTGCAG”, the binding signal was 3310 fluorescence intensity (a.u.). On to “TATAATTGTTACTGTTAATTGAGGTGGGAAATACCAGGTGCGGAGTCACCTAGTGCAG”, for which the binding signal is 53500 fluorescence intensity (a.u.).

In the case of “TGTATGTGTGTACTCGTAATTAGTGAGAATTTAAATTCATCGGAGTCACCTAGTGCAG”, the binding signal was 3820 fluorescence intensity (a.u.). In the case of “TTCTAATCAAGCTTTCTGGTTAATTTCTCTATGAATTTAACGGAGTCACCTAGTGCAG”, the binding signal was 5250 fluorescence intensity (a.u.). As for “CTGATTTAAATTGAAAGCAACCGTCTTTTGATTTGTGTAGCGGAGTCACCTAGTGCAG”, the figure is 57100 fluorescence intensity (a.u.). In the case of “CGCCCACTGAATTAATCAATCAGTAAAGCTGCCACCGTGCCGGAGTCACCTAGTGCAG”, the binding signal was 39100 fluorescence intensity (a.u.). Take “TCCAGGTGATGGTAATGATATTGACATGCCCTCATCTAGTCGGAGTCACCTAGTGCAG”: the binding signal is 3770 fluorescence intensity (a.u.). Turning to “AATGTAATGTAACAAATTTGTCTAAAAGGATTGAACTTGGCGGAGTCACCTAGTGCAG”, the binding signal was 12400 fluorescence intensity (a.u.). Consider “CACCAATTTGATTGTTTTATTATTTTAAATCTTCAGTACTCGGAGTCACCTAGTGCAG”, for which the binding signal was 14200 fluorescence intensity (a.u.).

As to “GATAATTCTTATGTTACTGACTAATATGATAGTACTGAGTCGGAGTCACCTAGTGCAG”, the binding signal was 5770 fluorescence intensity (a.u.). As to “TATGATTGATTGGAGGGATCAATTAATTACTCATTCTCCACGGAGTCACCTAGTGCAG”, the binding signal was 64700 fluorescence intensity (a.u.). Take “TTGCTGATTGTGAATGGTGGGTGCAAGGATACACTTTTCGCGGAGTCACCTAGTGCAG”: the binding signal is 23900 fluorescence intensity (a.u.). In the case of “CACATGCAAATTATCGTGCGTCTGTATGTGGCATGCTTGTCGGAGTCACCTAGTGCAG”, the binding signal is 4230 fluorescence intensity (a.u.). For the sequence “ATCCAATCATACTCCAAGATCTGAAGAGAAGGAGGGATTGCGGAGTCACCTAGTGCAG”, the binding signal is 11900 fluorescence intensity (a.u.). On to “GATGGACCAATTTGATTGTTGTTGGATTCTACGATGCATGCGGAGTCACCTAGTGCAG”, for which the binding signal is 9950 fluorescence intensity (a.u.).

Take “GCTTAAATTAATATACCTGAACCGGCGAGCATTTAAATTTCGGAGTCACCTAGTGCAG”: the binding signal is 5370 fluorescence intensity (a.u.). As for “AATGACTGATTAATTAGGCTTAATAAATTCATCTCGCAGTCGGAGTCACCTAGTGCAG”, the figure is 59600 fluorescence intensity (a.u.). Next, “TCGCTTAATTAATTTGGATTTGGATGCGGATCCCTCGCCTCGGAGTCACCTAGTGCAG”: 56000 fluorescence intensity (a.u.); “ACGGATTAATTAGGCTTAATAAATTTGCCTCGCGGTTTCTCGGAGTCACCTAGTGCAG”: 39200 fluorescence intensity (a.u.); “GGATTAATTAGGCTTAATAAATTCATCTCGCAGTTTTCTGCGGAGTCACCTAGTGCAG”: 26200 fluorescence intensity (a.u.).

On to “TTGATTGATTTGTTTGCACTCCATGAAATAAGTGAGGGCTCGGAGTCACCTAGTGCAG”, for which the binding signal is 65200 fluorescence intensity (a.u.). As for “AGTACAAATGACGGATTAATTAGGCTTAATAAATTCGTCTCGGAGTCACCTAGTGCAG”, the figure is 19200 fluorescence intensity (a.u.). With “CTAATGACGAGATTAATTAGGCTTAATAAATTCGTCTCGCCGGAGTCACCTAGTGCAG”, the binding signal was 54800 fluorescence intensity (a.u.). For the sequence “TTGATACTCTGATGATTGTAAAGTAAATTGTTTGAAATTTCGGAGTCACCTAGTGCAG”, the binding signal is 9650 fluorescence intensity (a.u.). Consider “ACTAATGACGGATTAATTAGGCTTAATAAATTCGTCTCGCCGGAGTCACCTAGTGCAG”, for which the binding signal was 51500 fluorescence intensity (a.u.). Consider “ATGATTTGTTGTTGAGTTCGGTTTGAAATCAATATAAGTACGGAGTCACCTAGTGCAG”, for which the binding signal is 14700 fluorescence intensity (a.u.).

Consider “CGGATTAATTAGGCTTAATAAATTCATCTCGCAGTTTCCTCGGAGTCACCTAGTGCAG”, for which the binding signal was 50800 fluorescence intensity (a.u.). “TGGCTTAATTTAATCCCCTCCATTCCGGATGCCTCTCCCTCGGAGTCACCTAGTGCAG”: the binding signal was 20200 fluorescence intensity (a.u.).

The record behind these values is PMC7819943, “Rice protein-binding microarrays: a tool to detect cis-acting elements near promoter regions in rice”.
